A selection: hits, their analogues and other compounds. The true share with any hit is near 1.1%.
MOR-DOR ag-1 = agonists of human mu-delta opioid receptor heterodimerization | activation, % at 9.3 µM | 340,000 tested, 0.3% active | cells, OPRM1-OPRD1 heterodimerization, luminescence
OPRM1-OPRD1 inv = mu-delta opioid heterodimer inverse agonism. P35372+P41143. cell-based MOR-DOR heterodimer luminescence. inhibition, % at 9.3 µM. 340,000 tested, 0.21% active; in the data active means inhibition above about 22%, passing the limit was not always enough
HTR5A inv ag = counter-screen for OPRM1-OPRD1 inverse agonists: human HTR5A inverse agonism | HTR5A cell line, luminescence | inhibition, % at 9.3 µM | 340,000 tested, 0.083% active | AID 504634; in the data active means inhibition mostly above about 23%, no sharp cut-off; inactive means mostly below about 18%
Target sequence (P47898 whole entry, looked up): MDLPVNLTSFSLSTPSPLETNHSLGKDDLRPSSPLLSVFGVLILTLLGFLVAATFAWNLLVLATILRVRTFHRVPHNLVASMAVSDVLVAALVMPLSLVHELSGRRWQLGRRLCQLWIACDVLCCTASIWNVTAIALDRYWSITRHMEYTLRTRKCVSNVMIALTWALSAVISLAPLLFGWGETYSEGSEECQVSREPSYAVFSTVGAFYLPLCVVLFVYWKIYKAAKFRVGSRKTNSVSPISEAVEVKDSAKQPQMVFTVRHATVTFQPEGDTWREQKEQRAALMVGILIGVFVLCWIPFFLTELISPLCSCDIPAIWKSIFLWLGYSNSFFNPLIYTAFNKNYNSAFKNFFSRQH
HTR5A ag = counter-screen for OPRM1-OPRD1 agonists: human HTR5A agonism | HTR5A agonist assay, luminescence, cell-based | activation, % at 9.3 µM | AID 504692 | P47898 | 340,000 tested, 0.61% active; in the data active means activation mostly above about 9.5%, no sharp cut-off; inactive means mostly below about 7.6%
MOR-DOR ag-2 = promotes OPRM1-OPRD1 heterodimerization in HTR5A counter-screen. shares compounds with HTR5A ag. U2OS counter-screen cells, complementation luminescence, 3 h. activation, % at 9.3 µM. 800 tested, 13% active. AID 504913
HTR5A ag conf = HTR5A (human) agonism, confirmation; shares compounds with HTR5A ag; 800 tested, 17% active; activation, % at 9.3 µM; HTR5A agonist cell assay, luminescence; in the data active means activation above about 17%
Hits are given with their value; . = inactive; / = not tested or not shown. Unless noted, no stated cut-off is given here; in the data, active means activation above about 18%; inactive means the rest.

SMILES	MOR-DOR ag-1	OPRM1-OPRD1 inv	HTR5A inv ag	HTR5A ag	MOR-DOR ag-2	HTR5A ag conf
Nc1nc(CCl)nc(Nc2ccccc2)n1	.	.	.	.	/	/
C=CCn1c(Br)nc2c1c(=O)[nH]c(=O)n2C	.	.	.	18	.	.
CC(c1ccc(O)cc1)(c1ccc(O)cc1)c1ccc(CCBr)cc1	.	.	.	14.9	.	.
COc1ccc(CC(=O)N/N=C/c2sccc2C)cc1	.	.	.	.	/	/
CCOC(=O)c1ccc2c(c1)N(CC#N)C(=O)C(C)(C)O2	.	.	.	.	/	/
COc1cc(OC)cc(C(=O)N2CCC(C(=O)NCCc3ccccc3)CC2)c1	.	.	.	.	/	/
Nc1nc(N)nc(C2C=CCCC2)n1 (centres undefined)	.	.	.	.	/	/
CCN(CC)CCNC(=O)c1cc2c(=O)n(CC)c3ccccc3c2s1	.	.	.	.	/	/
CC(=O)n1cc(/C=N/NC(=O)c2ccccc2O)c2ccccc21	.	.	.	.	/	/
COc1ccc(NC(=O)CSc2nnc(Cc3cccn3C)n2-c2ccc(C)cc2)cc1OC	.	.	.	15	.	.
BrC(/C=C\c1ccccc1)=N/Nc1nc(N2CCOCC2)nc(N2CCOCC2)n1	.	.	.	.	/	/
CCC1=NN2C(=N)/C(=C\c3ccc(OCc4cc(=O)n5nc(CC)sc5n4)c(OC)c3)C(=O)N=C2S1	.	.	.	.	/	/
Cc1cc(NC(=O)COc2ccccc2)n(-c2ccccc2)n1	.	.	.	.	/	/
COc1ccc(NC(=O)c2ccccc2N2C(=O)C3C4C=CC(C5CC45)C3C2=O)c(OC)c1 (centres undefined)	.	.	.	.	/	/
Cc1ccc(NC(=O)Cn2c(O)c(N=NC(N)=O)c3ccccc32)cc1	.	.	.	.	/	/
Cc1ccc(NC(=O)C2CCN(c3ncnc4sc(C)c(C)c34)CC2)cc1S(=O)(=O)N(C)C	.	.	.	19.5	.	.
CCOC(=O)c1cc(C(=O)c2cccs2)n2ccc(C(C)=O)cc12	.	.	.	20	.	.
COc1ccc(C(=O)O/N=C(\N)Cc2ccc(Cl)cc2)cc1OC	.	.	.	25	.	.
C=CC[C@H]1C=C[C@@H](C(C(=O)OC)C(=O)OC)CN1C(C)=O	.	.	.	.	/	/
Cc1c(C(=O)c2no[n+]([O-])c2C(=O)c2cnn(C)c2C)cnn1C	.	.	.	26	.	.
Cc1ccc(C)c(NC(=O)Cc2nc(CNCC(C)C)cs2)c1	.	.	.	.	/	/
CN(C)CCCN(C(=O)CCOc1ccccc1)c1nc2ccc(F)cc2s1	.	.	.	18	.	.
Cc1cc(C)c(C#N)c(SCC(=O)c2ccccc2)n1	.	.	.	.	/	/
Cc1cc(Br)ccc1NC(=O)CN(C)C(=O)C1CSC2(C)CCC(=O)N12 (centres undefined)	.	.	.	.	/	/
Cc1ccc(S(=O)(=O)N2CCCOC2CNC(=O)C(=O)NCCc2c[nH]c3ccccc23)cc1 (centres undefined)	.	.	.	30.3	.	26.0
SMILES	MOR-DOR ag-1	OPRM1-OPRD1 inv	HTR5A inv ag	HTR5A ag	MOR-DOR ag-2	HTR5A ag conf
COc1cc(/C=N/Nc2nc(C)nc3c2cnn3-c2ccccc2)ccc1O	.	.	.	16.2	.	.
CCOC(=O)C1(Cc2cccc(OC)c2)CCCN(Cc2c(C)nn(C(C)C)c2C)C1 (centres undefined)	.	.	.	.	/	/
CN(C)c1ccc(S(=O)(=O)c2ccc(Cl)cc2)cc1	.	.	.	16	.	.
COc1ccc(-n2c(Cc3cccn3C)nnc2SCC(=O)Nc2cccc(OC)c2)cc1	.	.	.	.	/	/
CC(C)(C)OC(=O)N[C@@H](C(=O)OC(C)(C)C)c1ccccc1	.	.	.	25	.	.
CC(C)c1ccc(-c2nnn(Cc3nc4ccccc4s3)n2)cc1	.	.	.	21.0	.	.
COc1ccc(CNC(=O)[C@@H]2CC=C[C@@H]3CCN(Cc4ccc(Cl)c(Cl)c4)C(=O)[C@@H]32)cc1	.	.	.	.	/	/
Cc1ccc(OCCn2c(C)c(/C=N/n3cnnc3)c3ccccc32)cc1	.	.	.	21	.	.
C=CCNC(=O)c1onc(CSc2ccc(F)cc2)c1C(=O)NCC=C	.	.	.	22	.	.
NC(=O)c1cc([N+](=O)[O-])ccc1NCc1cnccn1	.	.	.	21.7	.	.
COc1ccc(C(C)=O)cc1CS(=O)(=O)CC(=O)NCCc1c[nH]c2ccccc12	.	.	.	18	.	.
COCCN(CC(=O)Nc1ccccc1C(F)(F)F)C(=O)/C=C/c1ccc2ccccc2n1	.	.	.	.	/	/
CC(C)Oc1ccc(C2CNC(=O)C2)cc1 (centres undefined)	.	.	.	23.1	.	64.6
CN(c1ccccc1)S(=O)(=O)c1cc(C(=O)Nc2ccccc2N2CCOCC2)ccc1Cl	.	.	.	.	/	/
O=C(COc1cccc(Br)c1)NN=C1c2ccccc2-c2ccccc21	.	.	.	.	/	/
N/C(=N\OC(=O)c1ccc(Cl)cc1[N+](=O)[O-])c1ccccn1	.	.	.	26	.	.
Cc1cc(C)c2c(c1)SC1=NC(c3ccccc3)(C(F)(F)F)NC(=O)N12 (centres undefined)	.	.	.	16.2	.	.
Cc1coc2cc3oc(=O)c(CCC(=O)N4C[C@H]5C[C@@H](C4)c4cccc(=O)n4C5)c(C)c3cc12	.	.	.	25.9	.	50.9
O=C(NCCc1cnc[nH]1)Nc1cccc(C(F)(F)F)c1	.	.	.	17	.	.
COc1cc(C#Cc2c(-c3cncn3C)n(C)c3ccc(-c4ccc(CN5CCOCC5)cc4)cc23)cc(OC)c1	.	.	.	16.4	19.6	.
Cc1cc(-c2ccccc2C(=O)NC2CCCCC2)on1	.	.	.	15	.	.
CN1CCN(c2ccccc2NC(=O)c2ccc(-c3ccc(Cl)c(Cl)c3)o2)CC1	.	.	.	.	/	/
NC(=O)C1CCN(C(=O)NC2CC(=O)N(c3ccc4c(c3)OCCO4)C2)CC1 (centres undefined)	.	.	.	.	/	/
OCCc1ccc(O)cc1	.	.	.	.	/	/
COc1ccc2c(c1)Cc1sc(NC(C)=O)nc1-2	.	.	.	15.2	.	.
Oc1ccc(-c2csc(-c3c[nH]c4ccccc34)n2)c(O)c1	.	.	.	27	.	26
Cc1cccc(N=C2NC(=O)c3cc([N+](=O)[O-])ccc32)c1	.	.	.	.	/	/
O=C(NCc1ccc2c(c1)OCO2)c1cnc2n(c1=O)CCS2	.	.	.	18.9	.	.

Source: PubChem (The Scripps Research Institute Molecular Screening Center)
